Data reported in PubChem BioAssay (NCI).
Compounds without any hit were thinned out: in the full panel of roughly 83,000, 20% have a hit.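 Testing used 96-well plates and a 48-hour single-concentration exposure. Example: -40 means 40% of the starting cells died.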 Active and inactive are the calls of the source. The calls were made as follows: active = growth percent below 10; inactive = the rest.

The molecules below were run on HS 578T breast (assay: NCI-60 one-dose screen, 48 h (100 = growth as untreated, 0 = no growth, -100 = all killed)). Details: 10 µM unless noted.

SMILES	growth
O=C(O)c1ccc(-n2cc(CNc3cc(F)c(F)c(F)c3)c(-c3ccc(F)cc3)n2)cc1	97.5% (inactive)
COc1cc2nc(Cl)nc(Nc3cccc(C4=Nc5c(N)nc(N)nc5NC(c5ccc(Cl)cc5)C4)c3)c2cc1OC (stereo not given)	88.6% (inactive)
CNC(=O)c1cc(N2CCc3cc(NC(=O)Nc4ccc(Cl)c(C(F)(F)F)c4)ccc32)ccn1	44.8% (inactive)
N=c1c2cc(-c3ccccc3)oc2ncn1/N=C/c1ccc(Br)cc1	79.1% (inactive)
NC(N)=Nc1ccc(Oc2cccc(NC(N)=Nc3ccc(Br)c(C(F)(F)F)c3)c2)cc1	34% (inactive)
CN(Cc1ccccc1)S(=O)(=O)/N=C1\NC(=O)NC1=C(Cl)Cl	96.7% (inactive)
COc1ccc(S(=O)(=O)NCCCNc2nccc(-c3[nH]c(-c4ccccc4)nc3-c3ccc(Cl)c(O)c3)n2)cc1	112% (inactive)
O=C(CN1CCN(c2cc(=O)n(-c3ccccc3)c3ccccc23)CC1)Nc1nc(-c2ccc(Cl)cc2)cs1	92.8% (inactive)
CC(=O)c1nnn(-c2c(C(=O)n3nc(C)cc3C)sc(=S)n2-c2ccccc2)c1C	113% (inactive)
O=C1[C@H]2Cc3c([nH]c4ccccc34)[C@@H](c3ccc(Br)cc3)N2C(=O)CN1C1CCN(CC2CCCCC2)CC1	-56.4% (active)
NS(=O)(=O)c1ccc(Nc2nc(Nc3ccccc3)nc3nnc(SCC(=O)NC4CCCCC4)n23)cc1	102% (inactive)
Cn1ccnc1C(=O)/C=C/C=C/c1ccc(C(=O)Nc2ccc(F)cc2)cc1	39.1% (inactive)
O=C1[C@H]2Cc3c([nH]c4ccccc34)[C@@H](c3ccc(Cl)cc3)N2C(=O)CN1C1CCN(Cc2ccccc2)CC1	68.1% (inactive)
NC(N)=Nc1ccc(Oc2cccc(Nc3ccc(Br)c(C(F)(F)F)c3)c2)cn1	-15.3% (active)
CCn1c2ccccc2c2cc(-n3nncc3-c3ccccc3)ccc21	19.3% (inactive)
CN1CCN(Cc2ccc(NC(=O)c3cncc(C#Cc4cnc5ccc(OCC(C)(C)O)nn45)c3)cc2C(F)(F)F)CC1	-36.9% (active)
Cc1ccc(-n2c(/C=C3\C(=O)Nc4ccccc43)ccc2CO)cc1	87.3% (inactive)
Cc1c(F)cc(C(N)=O)cc1NCC(=O)Nc1ccc([N+](=O)[O-])cc1	88.4% (inactive)
CCOC(=O)c1c(N)c(C#N)cn1-c1cc(OC)c(OC)c(OC)c1	99.5% (inactive)
O=c1[nH]c(Sc2sc3ccc(Cl)cc3c2CBr)nc(=S)[nH]1	19.3% (inactive)
CC(=O)c1ccc(Nc2nc(SCC(C)C)nc(-c3ccccc3)c2C#N)cc1	44.6% (inactive)
CS(=O)(=O)c1ncc(-c2ccccc2)cn1	111% (inactive)
CNC(=O)c1c(NC(=O)c2ccccc2C(F)(F)F)sc2c1CCC(=O)C2	40% (inactive)
NC(N)=Nc1ccc(Nc2cccc(Oc3ccc(Cl)c(C(F)(F)F)c3)c2)cn1	45.4% (inactive)
CC(C)c1ccc(NCc2cn(-c3ccc(C(=O)O)cc3)nc2-c2cc(C(F)(F)F)cc(C(F)(F)F)c2)cc1	68% (inactive)
COc1cc2nc(Cl)nc(Nc3cccc(C4=Nc5c(N)nc(N)nc5NC(c5ccccc5)C4)c3)c2cc1OC (stereo not given)	96.4% (inactive)
O=C(CCn1c[n+](CC(=O)c2ccc(F)cc2)c2ccccc21)Nc1cccc2cccnc12	84.5% (inactive)
COc1cc(-c2nc(-c3ccccc3)[nH]c2-c2ccnc(NCCCNS(=O)(=O)c3cccc(F)c3)n2)ccc1Cl	78% (inactive)
N#Cc1c(NC(=O)c2cccc(C(F)(F)F)c2F)sc2c1CCC(=O)C2	-17% (active)
COC[C@]12CCC(C)(C)C[C@H]1C1=CC[C@@H]3[C@@]4(C)CCCNC(C)(C)[C@@H]4CC[C@@]3(C)[C@]1(C)CC2	-44.6% (active)
